PubChem BioAssay (NCATS)
Results filed as inconclusive are left out. Unmarked numbers belong to inactive results. Calls of active or inactive are those of the source. Calls come from the whole dose curve; as a rule, active = well fitted inhibition curve with a large enough effect; inconclusive = small, poorly fitted or top-dose-only effect; inactive = flat fitted curve, though single readings scatter.

target: Glutathione peroxidase 1 (Homo sapiens) (UniProt P07203); assay: Primary qHTS Assay for Inhibitors of Recombinant Selenoprotein Glutathione Peroxidase 1 (GPX1) (AID 1845191); settings: recombinant GPX1, GR-coupled NADPH fluorescence, 15 min; series mostly up to 27.7 µM; activity, negative = inhibition: at the top concentration; note: nearly all actives have a fitted effect of over 65% in size
Sequence (P07203 whole entry, looked up): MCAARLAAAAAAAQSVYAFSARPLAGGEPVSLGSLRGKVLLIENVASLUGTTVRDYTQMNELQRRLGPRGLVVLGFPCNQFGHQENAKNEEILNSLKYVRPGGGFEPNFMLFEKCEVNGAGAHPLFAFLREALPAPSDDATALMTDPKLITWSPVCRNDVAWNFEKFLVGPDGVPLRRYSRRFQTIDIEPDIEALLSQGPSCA
Outline: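 GPX1 10 nM, GR 100 nM, GSH 1 mM, NADPH 0.5 mM, CHP 0.5 mM (final). 30-min cpd preincubation, RT. Ex340/Em450 read t=0, t=15 min.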
% is set by controls: 0 for no effect and ±100 for the full control effect.

SMILES	activity, negative = inhibition	outcome
C[C@@H]1O[C@@H](O[C@@H]2\C=C/C=C\C=C/C=C\C[C@H](C)OC(=O)/C=C\[C@H]3O[C@@H]3C[C@H](O)C[C@]3(O)C[C@@H](O)[C@@H](C(=O)O)[C@H](C2)O3)[C@H](O)[C@H](N)[C@@H]1O	2.23% [at 48.8 µM]	
C[C@H]1CC[C@@]2(OC1)O[C@H]1CC3C4CC[C@H]5C[C@@H](O[C@@H]6O[C@H](CO)[C@H](O[C@@H]7O[C@H](CO)[C@@H](O)[C@H](O[C@@H]8OC[C@@H](O)[C@H](O)[C@H]8O)[C@H]7O[C@@H]7O[C@H](CO)[C@@H](O)[C@H](O)[C@H]7O)[C@H](O)[C@H]6O)[C@H](O)C[C@]5(C)C4=CC(=O)[C@]3(C)[C@H]1[C@@H]2C (some centres undefined)	-3.31% [at 15.3 µM]	
O=C(/C=C/c1ccc(O)cc1)OCC1OC(O)C(OC2OC(CO)C(O)C(O)C2O)C(O)C1O (centres undefined)	4.88%	
C=C(COC(=O)CC(C)C)C1Cc2cc(C(C)=O)ccc2O1 (centres undefined)	0.0599% [at 48.8 µM]	
COc1cn(-c2ccc(-n3cccn3)cc2F)nc(-c2ccnn2-c2ccccc2)c1=O		inactive [at 48.8 µM]
C=CC(C)(C)C12Nc3c(ccc4c3OC(C)(C)C=C4)C1(O)CC1C(=O)N3CCCC3C(=O)N12 (centres undefined)	-8.69%	
C[C@@H]1C[C@@H](O)[C@@]23CO[C@]2(CO)CCC[C@@H]3[C@@]12C[C@@H](c1ccoc1)OC2=O		inactive
CC1=C(CCC(C)O[C@@H]2O[C@H](CO)[C@@H](O)[C@H](O)[C@H]2O)C(C)(C)CC(O)C1 (some centres undefined)	-13.9%	
OC[C@H]1O[C@@H](OCCc2ccccc2)[C@H](O)[C@@H](O)[C@@H]1O	-13% [at 48.8 µM]	
Nc1ncnc2c1c(COc1cccc(Cl)c1)nn2C1CCOCC1	2.46% [at 48.8 µM]	
C=C(C)C1Cc2c(ccc3c2OCC(c2ccc(O)cc2O)C3)O1 (centres undefined)	-27%	
CC(C)=C1CC2C(CCC2(C)O)C(C)(O)CC1=O (centres undefined)		inactive [at 48.8 µM]
C/C=C1/C[N+](C)([O-])C2Cc3c([nH]c4ccccc34)C(=O)CC1C2C(=O)OC (centres undefined)		inactive
C=C1C[C@]23C[C@H]1CC[C@H]2[C@]1(C)CC[C@H](O)[C@@](C)(C(=O)O)[C@H]1[C@@H]3C(=O)O	-15.1%	
CC1=C2CC(=O)C(C)CC/C=C(\C)CC2OC1=O (centres undefined)	-8.8% [at 48.8 µM]	
CC(=O)OCC1OC(OC2COC(OC3COC(OC4C(OC5C(CO)OC(OC6CCC7(C)C(CCC8(C)C7CC=C7C9CC(C)(C)CCC9(C(=O)OC9OC(CO)C(O)C(O)C9OC9OCC(OC%10OCC(O)(CO)C%10O)C(O)C9O)C(O)CC78C)C6(C)C)C(O)C5O)OCC(O)C4O)C(O)C3O)C(O)C2O)C(OC(=O)/C=C/c2ccccc2)C(O)C1OC(C)=O (centres undefined)	-15.3% [at 9.52 µM]	
C/C=C/C=C/C(=O)OC1CC/C=C/C(O)C(O)C(CCC)OC1=O (centres undefined)	-13%	
C=C1C2CCC3C(CCC4[C@@]3(C)CCC[C@@]4(C)C(=O)O)(C2)[C@@H]1OC(=O)/C(C)=C\C (some centres undefined)	-14.9%	
C[C@@]1(O)[C@H](O)[C@@H](CO)O[C@H]1n1cnc2c(=O)[nH]c(N)nc21	4.56% [at 48.8 µM]	
COC(=O)C1=CO[C@@H](O[C@@H]2O[C@H](CO)[C@@H](O)[C@H](O)[C@H]2O)[C@H]2[C@@H]1C=C[C@]21C=C([C@H](C)OC(=O)/C=C/c2ccc(O[C@@H]3O[C@H](CO)[C@@H](O)[C@H](O)[C@H]3O)cc2)C(=O)O1		inactive [at 15.3 µM]
CC1=C2C[C@@]3(C)C(CCC[C@@H]3C)C(O)C2(O)OC1=O (some centres undefined)	-12.3% [at 48.8 µM]	
OC[C@H]1O[C@@H](O[C@H]2[C@H](O)[C@@H](CO)O[C@@H](OCc3ccccc3)[C@@H]2O[C@@H]2OC[C@](O)(CO)[C@H]2O)[C@H](O)[C@@H](O)[C@@H]1O	4.88%	
CC(C)(CC(=O)N1CCCC1)NCC(=O)N1C[C@@H](F)C[C@H]1C#N	-12.2% [at 48.8 µM]	
CC(C)=C1C[C@@]2(C)C(=CC1=O)CC[C@@H](O)[C@@H]2C	-14.6% [at 48.8 µM]	
CC(C)CC[C@@H](O)[C@](C)(O)[C@H]1CC[C@@]2(O)C3=CC(=O)[C@@H]4C[C@@H](O)[C@@H](O)C[C@]4(C)[C@H]3CC[C@]12C		inactive [at 48.8 µM]
C=C1C(OC(C)=O)CCC2(C)CCC(C(C)(C)O)CC12 (centres undefined)	1.36% [at 48.8 µM]	
CSC(=O)OCC1=C[C@@H]2OC(=O)C3=CO[C@@H](O[C@@H]4O[C@H](CO)[C@@H](O)[C@H](O)[C@H]4O)[C@H]1[C@@H]32	-6.82%	
COc1cc(C(=O)OC[C@H]2O[C@@H](OC(C)(C)C(=O)O)[C@H](O)[C@@H](O)[C@@H]2O)cc(OC)c1O		inactive
C[C@]1(OC(=O)/C=C/c2ccc(O)cc2)C[C@@H](O)[C@]2(O)C=CO[C@@H](O[C@@H]3O[C@H](CO)[C@@H](O)[C@H](O)[C@H]3O)C12 (some centres undefined)		inactive
